# Experimental data as given in PubChem BioAssay.
# Activity calls are given as the source filed them.
# Legend:
# [1] = anti-His antibody binders, primary screen, artefact control for SMM control protein annotation, biochemical, small-molecule microarray, 635 nm fluorescence (AID 1128); conditions: anti-His Alexa647 antibody binding, higher = more signal;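 note: score merges feature fluorescence with signal-to-noise for each printed compound spot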
# [2] = test system: Human papillomavirus type 1a E7 protein (residues 1-88); experiment: HPV1a E7 small-molecule binders, primary screen, biochemical, small-molecule microarray, residues 1-88, 635 nm (AID 1129); conditions: small-molecule microarray binding, fluorescence 635 nm; higher = more signal
# [3] = target: Focal adhesion kinase 1 (Homo sapiens) (UniProt Q05397); experiment: small-molecule microarray binders of FAK, primary screen, biochemical, 635/667 nm fluorescence, BSA, DTT (AID 1130); conditions: PTK2 binding, 635 nm fluorescence, higher = more signal;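 note: composite of spot emission at 667 nm and signal to noise over triplicate slides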
# Chain of Focal adhesion kinase 1 (Homo sapiens) (Q05397 whole entry, looked up): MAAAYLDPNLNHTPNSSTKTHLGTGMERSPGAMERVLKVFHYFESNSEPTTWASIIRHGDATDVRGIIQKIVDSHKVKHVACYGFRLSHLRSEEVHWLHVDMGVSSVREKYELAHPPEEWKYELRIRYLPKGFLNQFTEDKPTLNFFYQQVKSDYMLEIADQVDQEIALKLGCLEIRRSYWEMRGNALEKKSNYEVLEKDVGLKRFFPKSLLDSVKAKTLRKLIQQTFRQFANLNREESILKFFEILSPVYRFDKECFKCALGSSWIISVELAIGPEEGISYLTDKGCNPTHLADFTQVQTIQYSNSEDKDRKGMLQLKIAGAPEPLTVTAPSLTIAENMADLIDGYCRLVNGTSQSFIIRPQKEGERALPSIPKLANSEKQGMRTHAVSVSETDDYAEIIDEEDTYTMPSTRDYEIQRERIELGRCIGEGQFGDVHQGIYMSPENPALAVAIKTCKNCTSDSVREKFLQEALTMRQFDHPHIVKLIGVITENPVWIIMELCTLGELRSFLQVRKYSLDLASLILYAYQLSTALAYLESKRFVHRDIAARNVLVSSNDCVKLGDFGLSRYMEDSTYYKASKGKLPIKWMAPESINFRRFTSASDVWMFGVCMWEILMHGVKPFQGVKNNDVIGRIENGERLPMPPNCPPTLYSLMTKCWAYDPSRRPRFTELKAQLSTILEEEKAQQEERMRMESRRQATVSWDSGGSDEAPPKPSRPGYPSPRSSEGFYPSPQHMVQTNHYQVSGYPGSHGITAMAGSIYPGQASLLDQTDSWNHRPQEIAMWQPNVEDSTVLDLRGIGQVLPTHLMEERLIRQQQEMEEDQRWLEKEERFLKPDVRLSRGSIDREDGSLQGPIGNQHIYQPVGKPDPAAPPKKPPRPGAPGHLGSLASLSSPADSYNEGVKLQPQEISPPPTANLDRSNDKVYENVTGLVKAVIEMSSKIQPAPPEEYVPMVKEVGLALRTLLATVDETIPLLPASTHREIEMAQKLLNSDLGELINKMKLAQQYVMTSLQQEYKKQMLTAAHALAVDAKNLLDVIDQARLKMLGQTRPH
# [4] = test system: Fibrinogen (Alexa647-labelled); experiment: fibrinogen binders on compound microarrays, profiling panel, artefact control for SMM control-protein annotation, biochemical, small-molecule microarray, 635/667 nm fluorescence (AID 1131); conditions: fibrinogen-A647 binding fluorescence, higher = more signal;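 note: z-score merges 667 nm fluorescence with per-spot signal-to-noise over triplicate slides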
# [5] = target: Follistatin (Homo sapiens) (UniProt P19883); experiment: follistatin binders on small-molecule microarrays, primary screen, biochemical, small-molecule microarray, 635/667 nm fluorescence (AID 1132); conditions: FST binding, 635 nm fluorescence, higher = more signal
# Chain of Follistatin (Homo sapiens) (P19883 whole entry, looked up): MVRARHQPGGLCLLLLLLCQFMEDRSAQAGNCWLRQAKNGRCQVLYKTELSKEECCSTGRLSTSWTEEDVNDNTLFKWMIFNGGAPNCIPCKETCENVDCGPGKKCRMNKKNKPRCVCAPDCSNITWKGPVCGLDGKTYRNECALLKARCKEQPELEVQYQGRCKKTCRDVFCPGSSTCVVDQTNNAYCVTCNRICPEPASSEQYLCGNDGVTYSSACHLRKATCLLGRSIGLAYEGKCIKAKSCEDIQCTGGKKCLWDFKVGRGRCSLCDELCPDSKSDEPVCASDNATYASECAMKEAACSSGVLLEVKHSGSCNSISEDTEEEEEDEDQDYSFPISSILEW
# [6] = target: Fibroblast growth factor 2 (Homo sapiens) (UniProt P09038); experiment: FGF2 binders on small-molecule microarrays, primary screen, biochemical, small-molecule microarray, 635/667 nm fluorescence (AID 1133); conditions: small-molecule microarray binding, FGF2, fluorescence 635/667; higher = more signal
# Chain of Fibroblast growth factor 2 (Homo sapiens) (P09038 whole entry, looked up): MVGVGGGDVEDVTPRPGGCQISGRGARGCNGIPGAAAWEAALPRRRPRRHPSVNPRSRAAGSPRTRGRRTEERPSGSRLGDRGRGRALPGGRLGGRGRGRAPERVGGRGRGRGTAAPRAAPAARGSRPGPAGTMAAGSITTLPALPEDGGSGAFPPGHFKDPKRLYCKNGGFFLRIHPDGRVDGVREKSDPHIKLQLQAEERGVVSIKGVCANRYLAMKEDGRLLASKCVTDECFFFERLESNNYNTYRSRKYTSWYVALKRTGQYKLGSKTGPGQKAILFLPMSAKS
# [7] = mitochondrial membrane potential change in A549 cells, profiling panel, cell-based, JC-1 fluorescence, basal, 24 h, 100 nL (AID 1138); conditions: higher = more signal;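 note: A549 lung adenocarcinoma cells under basal conditions with no added stimulus; test concentration not given here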
# [8] = test system: Lefty1; experiment: Lefty1 binders on small-molecule microarrays, primary screen, biochemical, small-molecule microarray, 635/667 nm fluorescence (AID 1139); conditions: small-molecule microarray binding, fluorescence 635/667; higher = more signal
# [9] = test system: wheat germ agglutinin (Triticum aestivum), Alexa647-labelled; experiment: wheat germ agglutinin binders on compound microarrays, profiling panel, artefact control for SMM control-protein annotation, biochemical, small-molecule microarray, 635/667 nm fluorescence (AID 1140); conditions: WGA-A647 binding, 635 nm fluorescence, higher = more signal;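 note: score merges 667 nm feature emission with signal to noise over triplicate slides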
# [10] = target: Luciferin 4-monooxygenase (Photinus pyralis) (UniProt P08659); experiment: firefly luciferase enzyme inhibitors, primary screen, biochemical, luminescence, purified enzyme, 2006 set (AID 1141); conditions: SteadyGlo luminescence, 30 min, higher = more signal, called active from +8 up or from −8 down;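 note: cell-free assay with purified firefly luciferase at 100 ng per well in PBS; test concentration not given here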
# Chain of Luciferin 4-monooxygenase (Photinus pyralis) (P08659 whole entry, looked up): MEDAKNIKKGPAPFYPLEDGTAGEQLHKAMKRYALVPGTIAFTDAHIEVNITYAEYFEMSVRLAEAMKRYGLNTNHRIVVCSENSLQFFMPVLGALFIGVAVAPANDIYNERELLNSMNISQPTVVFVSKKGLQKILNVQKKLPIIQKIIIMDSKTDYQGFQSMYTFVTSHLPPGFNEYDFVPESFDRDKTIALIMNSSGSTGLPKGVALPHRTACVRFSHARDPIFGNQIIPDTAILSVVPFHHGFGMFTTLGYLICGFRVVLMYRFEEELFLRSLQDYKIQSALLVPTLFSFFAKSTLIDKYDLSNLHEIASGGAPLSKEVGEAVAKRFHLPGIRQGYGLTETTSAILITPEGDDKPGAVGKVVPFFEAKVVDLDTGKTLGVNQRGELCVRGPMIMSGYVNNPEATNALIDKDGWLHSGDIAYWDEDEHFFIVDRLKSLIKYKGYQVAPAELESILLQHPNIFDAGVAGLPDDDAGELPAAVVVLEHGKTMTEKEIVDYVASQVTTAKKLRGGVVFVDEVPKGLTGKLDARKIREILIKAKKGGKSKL
Structure (SMILES),composite z-score [1],composite z-score [2],composite z-score [3],composite z-score [4],composite z-score [5],composite z-score [6],z-score [7],composite z-score [8],composite z-score [9],z-score [10]
C=C(CCCC)/C(=C/C[C@@H](OC(C)=O)c1cccc(OCCO)c1)c1cnc2ccccc2c1,1.35,0.157,-0.0542,0.0837,1.4,1.18,0.908,1.37,0.978,-0.245 (inactive)
COC(=O)[C@@]1(Cc2ccc(OC)cc2)[C@H]2c3cc(C(=O)N(C)C)n(Cc4ccc(C(F)(F)F)nc4)c3C[C@H]2CN1C(=O)c1ccccc1,0.598,0.846,1.2,0.843,-0.0313,-0.49,0.549,-0.501,0.833,0.678 (inactive)
Cc1c(NC(=O)/C(C#N)=C/c2cccc([N+](=O)[O-])c2)c(=O)n(-c2ccccc2)n1C,0.551,1.02,-0.148,0.985,0.7,0.793,0.365,0.931,0.441,-1.09 (inactive)
CCOC(=O)C[C@H]1[C@H](OC(=O)c2ccc(C(=O)c3ccccc3)cc2)[C@@H](NC(=O)Cc2ccc(OC)cc2)c2cc(OCCCO)ccc2N1C(=O)c1ccc2ccccc2n1,0.325,0.727,-0.314,0.858,0.513,0.312,0.842,0.735,-0.028,-0.849 (inactive)
CC(C)(C)OC(=O)CC[C@]1(C(N)=O)N=C(c2ccc(OCCCO)cc2)O[C@H]1c1ccccc1,2.07,1.2,0.35,0.407,0.839,0.29,1.04,-0.388,1.48,-0.47 (inactive)
C=CCOC(=O)[C@H]1[C@@H]2C(=O)O[C@@H](c3ccccc3)[C@@H](c3ccccc3)N2[C@@H](c2ccc(OCCOC(=O)[C@@H]3C[C@@H]4C(=O)N5CCC[C@H]5C(=O)N4[C@@H]3c3cccc(OCCO)c3)cc2)[C@]12C(=O)Nc1ccc(I)cc12,1.55,1.2,0.402,0.726,1.45,1.4,-0.838,1.38,0.458,-1.12 (inactive)
CCOC(=O)C[C@H]1[C@H](OC(=O)c2ccc(C(=O)c3ccccc3)cc2)[C@@H](NC(=O)c2ccccc2)c2cc(OCCCO)ccc2N1C(=O)c1ccccc1,0.0654,0.321,0.775,0.704,0.64,0.752,0.697,0.802,0.405,0.685 (inactive)
CC(C)Cc1ccc(CN2CC[C@@H](N)C2)cc1,-0.273,-1.63,-0.0574,-0.0978,-0.304,-0.847,1.85,0.0735,-0.314,0.824 (inactive)
[N-]=[N+]=Nc1ccccc1C[C@@]1(C(=O)N2CCCCC2)N=C(c2ccc(OCCCO)cc2)O[C@@H]1c1ccccc1N=[N+]=[N-],2.17,1.19,0.362,0.98,1.29,0.592,-1.21,-0.271,1.3,-2.39 (inactive)
O=c1cccc(-c2ccccc2Cl)o1,0.0166,0.461,0.678,-0.0231,0.0968,-0.488,-0.556,0.0182,-0.0467,0.294 (inactive)
C=CCC(OC(C)=O)[C@@H]1[C@@H](N(Cc2cc3ccccc3o2)C(=O)Cc2ccc(OC)cc2)c2cc(OCCCO)ccc2N1C(=O)c1ccc2ccccc2c1 (stereo not given in full),0.19,-0.491,0.115,-1.19,0.2,-0.568,-0.319,0.128,0.757,0.148 (inactive)
NCCCCCNC(=O)[C@H]1C[C@H]2C(=O)N[C@@H](Cc3ccccc3)C(=O)N2[C@H]1c1cccc(OCCO)c1,0.614,0.624,0.163,0.962,1.07,0.159,1.07,0.0778,0.782,-1.4 (inactive)
Cc1ccc([C@H]2C(C(=O)O)=CCN2S(=O)(=O)c2ccc(C)cc2)cc1,0.388,0.64,1.36,-0.169,0.585,-0.6,-0.575,0.0829,0.572,0.838 (inactive)
CC(C)=CCCC(C)=CC(O)C1C=CC2C(=O)N(c3ccccc3)C(=O)C2N1Nc1ccc(C(C)C)cc1 (stereo not given),0.491,1.22,0.526,0.998,1.12,-0.373,0.0344,0.262,1.03,0.43 (inactive)
COCCOC(=O)N1C(=O)[C@@]2(c3cc(C#CC4(O)CCCCCC4)ccc31)[C@H](C(=O)Nc1nc3ccccc3s1)[C@H]1C(=O)O[C@H](c3ccccc3)[C@H](c3ccccc3)N1[C@@H]2c1ccccc1OCCO,2.46,1.2,0.823,0.981,1.01,1.37,-1.13,0.581,1.08,-3.04 (inactive)
O=C1NC(=O)C2C1C=CC(C(O)c1ccc(-c3ccccc3)s1)N2Nc1ccc(Cl)cc1Cl (stereo not given),0.752,1.11,1.06,0.934,0.833,-0.91,-0.536,0.127,0.865,-0.289 (inactive)
COC(=O)[C@@]1(CCC(=O)OC(C)(C)C)N=C(c2ccc(OCCCO)cc2)O[C@H]1c1ccccc1,0.467,0.896,0.517,0.554,0.693,0.989,-0.4,-0.85,0.492,-5.22 (inactive)
COc1cc2c(cc1OC)CN(C(=O)[C@H]1[C@@H]3C(=O)O[C@@H](c4ccccc4)[C@@H](c4ccccc4)N3[C@@H](c3ccccc3OCCO)[C@]13C(=O)Nc1ccc(C#CCCO)cc13)CC2,1.1,1.2,0.612,0.871,1.18,1.65,-0.486,1.13,0.524,-0.255 (inactive)
CC(c1ccccc1)C(O)C1C=CC2C(=O)N(C)C(=O)C2N1NC(=O)OC(C)(C)C (stereo not given),0.79,1.21,0.235,1.03,0.696,0.0621,-0.422,-0.271,0.939,-0.934 (inactive)
CC(c1ccccc1)C(O)C1C=CC2C(=O)N(c3ccccc3)C(=O)C2N1Nc1ccccc1 (stereo not given),0.546,1.28,0.476,1.03,1.03,-0.124,-1.27,0.858,1.02,-0.674 (inactive)
O=C1OCCC=C[C@H]2OC34C=CCN(c5ccc(Cl)cc5)C(=O)[C@H]3N(CCCO)C(=O)[C@@H]4C12 (stereo not given in full),-0.598,-1.88,-0.22,-0.867,-0.0633,-0.584,0.0491,0.196,-0.0198,-0.352 (inactive)
COCCCNC(=O)[C@@]1(Cc2ccccc2)N=C(c2ccc(OCCCO)cc2)O[C@H]1c1ccccc1CN=[N+]=[N-],2.82,1.17,0.944,0.913,1.3,0.122,1.99,0.872,1.18,-0.781 (inactive)
O=C1O[C@H](c2ccccc2)[C@H](c2ccccc2)N2[C@H]1[C@@H](C(=O)NC[C@H](O)c1ccccc1)[C@]1(C(=O)Nc3ccc(C#CC4=CCCCC4)cc31)[C@H]2c1ccccc1OCCO,1.24,1.19,0.661,0.86,1.1,0.198,-1.76,0.632,1.05,-0.758 (inactive)
O=C(CS)NCCCCCNC(=O)[C@H]1C[C@H]2C(=O)NCC(=O)N2[C@H]1c1ccc(O)cc1,-0.0453,-1.16,-0.437,-3.23,-0.0739,0.258,-0.0966,0.0911,-0.125,0.612 (inactive)
[N-]=[N+]=Nc1ccccc1C[C@]1(C(=O)NCC(O)CO)N=C(c2ccc(OCCCO)cc2)O[C@H]1c1ccccc1 (stereo not given in full),1.91,1.03,0.0141,0.942,0.497,-0.839,0.0609,-0.492,0.606,-1.78 (inactive)
CCCCCCc1nc(-c2ccc(-c3ccc(Cl)c(Cl)c3)o2)c(C)c2c1[Si](C(C)C)(C(C)C)OC2,-0.0923,-0.634,-0.0899,-0.086,-0.0705,-0.773,-0.838,0.268,-0.328,-2.67 (inactive)
CCOC(=O)C[C@H]1[C@H](OC(=O)c2ccc(-c3ccccc3)cc2)[C@@H](NC(=O)c2ccccc2)c2cc(OCCCO)ccc2N1C(=O)Cc1ccc(OC)cc1,-0.913,-0.509,-0.355,-0.264,-0.434,0.1,1.45,-0.336,-0.126,-0.938 (inactive)
C=CCNC(=O)[C@H]1[C@@H]2C(=O)O[C@@H](c3ccccc3)[C@@H](c3ccccc3)N2[C@@H](c2ccc(O)cc2)[C@]12C(=O)Nc1ccc(C#CCCO)cc12,-0.0591,-0.338,0.459,-0.297,0.265,-0.869,0.0152,0.358,-0.48,0.361 (inactive)
